Reference: PubChem BioAssay (Tox21)
Several values for one entry are separate records, joined by “and”; a condition that tells them apart may be missing. Equal values may be shown once. Records with an inconclusive call do not appear. Entries that show only a call come without a potency. Activity calls are given as the source filed them. Unless noted, the call rests on the fitted dose curve; in most records, active means well fitted curve in the direction sought with a large enough effect in the repeat runs; inconclusive means weak or mixed curves; inactive means no such curve, though single readings can be large; an effect the other way counts as inactive or inconclusive.

Experiments:
[1] = qHTS assay to identify aromatase inhibitors - cell viability counter screen (AID 743084);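 further: cells stimulated with testosterone during compound exposure; nearly all actives have a fitted effect of over 55% in size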; further: potency means the concentration at half of the fitted maximal effect
[2] = target: Aryl hydrocarbon receptor (Homo sapiens) (UniProt P35869); test: qHTS assay to identify small molecule that activate the aryl hydrocarbon receptor (AhR) signaling pathway (AID 743085); further: nearly all actives have a fitted effect of over 15% in size; further: potency means the concentration at half of the fitted maximal effect;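 on activation: HG2L7.5c1 human HepG2 liver cells with stably integrated DRE-driven firefly reporter; series mostly up to about 70 µM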
Summary of the method: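 Cell line HG2L7.5c1 (human hepatoma, 20× DRE-luc). Plated, 5 h 37C, compound/DMSO added, 24 h 37C. CellTiter-Fluor 30 min 37C → fluorescence; then ONE-Glo 30 min RT → luminescence.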

[3] = qHTS assay to identify small molecule that activate the aryl hydrocarbon receptor (AhR) signaling pathway - cell viability counter screen (AID 743086); further: nearly all actives have a fitted effect of over 45% in size; further: potency means the concentration at half of the fitted maximal effect
Summary of the method: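 Cytotoxicity counter screen: CellTiter-Fluor signal (30 min, 37 C) in 4000 HepG2 cells/well carrying the DRE-luciferase reporter, following 24 h compound exposure at 37 C.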

[4] = target: Peroxisome proliferator-activated receptor gamma (Homo sapiens) (UniProt P37231); test: qHTS assay to identify small molecule agonists of the peroxisome proliferator-activated receptor gamma (PPARg) signaling pathway (AID 743094; active means well fitted activation curve with a large enough effect in the signal ratio in the repeat runs, not every such curve was filed as active; the % refers to the signal ratio)
Summary of the method: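 Following 5 h plating at 37C, PPARg-bla HEK293H cells receive compound or DMSO for 17 h; fluorescence intensity is recorded after LiveBLAzer B/G loading for 1 h at room temperature.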

[5] = target: Peroxisome proliferator-activated receptor gamma (Homo sapiens) (UniProt P37231); test: qHTS assay to identify small molecule antagonists of the peroxisome proliferator-activated receptor gamma (PPARg) signaling pathway (AID 743191; calls by dose curve; further: series mostly up to about 63 µM; nearly all actives have a fitted effect of over 30% in size)
Summary of the method: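 Beta-lactamase reporter under UAS control in HEK293H PPARg-bla cells; compound treatment 17 h at 37C. Read-out: fluorescence intensity after 1 h room-temperature incubation with LiveBLAzer B/G FRET substrate.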

[6] = qHTS assay to identify small molecule antagonists of the peroxisome proliferator-activated receptor gamma (PPARg) signaling pathway - cell viability counter screen (AID 743194); further: nearly all actives have a fitted effect of over 55% in size
Summary of the method: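 Viability was measured as CellTiter-Glo luminescence in GeneBLAzer PPARg UAS-bla HEK293H cells. These cells had been exposed 17 h at 37 C to compounds together with rosiglitazone at 50 nM final, with the beta-lactamase readout taken in the same wells.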

[7] = qHTS assay for small molecule agonists of the antioxidant response element (ARE) signaling pathway (AID 743202; active means well fitted activation curve with a large enough effect in the signal ratio in the repeat runs, not every such curve was filed as active; the % refers to the signal ratio)
Summary of the method: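 An ARE-responsive beta-lactamase gene stably integrated in HepG2 cells serves as reporter. After 5 h plating and 16 h compound incubation at 37 C, fluorescence of the B/G FRET substrate was measured.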

[8] = qHTS assay for small molecule agonists of the antioxidant response element (ARE) signaling pathway - cell viability counter screen (AID 743203; calls by dose curve; further: nearly all actives have a fitted effect of over 55% in size)
Summary of the method: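 Compounds in DMSO were pinned onto ARE-bla HepG2 cells plated 5 hrs earlier at 2,000 cells/well. Sixteen hours later at 37C/5% CO2, CellTiter-Glo was added and luminescence measured after 30 min at room temperature.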

[9] = qHTS assay for small molecule activators of the heat shock response signaling pathway - cell viability counter screen (AID 743209); further: nearly all actives have a fitted effect of over 50% in size
Summary of the method: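 Counter screen for cytotoxicity in HeLa HSE-bla reporter cells. Treatment was 5 h at 37 C; viability was detected by luminescent ATP assay (CellTiter-Glo) in the same wells as the beta-lactamase read.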

[10] = qHTS assay for small molecule activators of the heat shock response signaling pathway (AID 743210; active means well fitted activation curve with a large enough effect in the signal ratio in the repeat runs, with a control signal flat, not every such curve was filed as active; the % refers to the signal ratio;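 further: HeLa cells with beta-lactamase reporter driven by heat shock elements; series mostly up to about 63 µM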)
Summary of the method: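 In HSE-bla HeLa cells, 5 h compound incubation (37 C) precedes addition of LiveBLAzer B/G substrate; after 2.5 h at room temperature, fluorescence intensity indicates reporter induction.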

[11] = qHTS assay to identify small molecule agonists of the peroxisome proliferator-activated receptor delta (PPARd) signaling pathway - cell viability counter screen (AID 743211); further: nearly all actives have a fitted effect of over 55% in size
Summary of the method: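 HEK293H PPARd-bla, 3000 cells/well; 5 h preincubation 37C/5% CO2; cpd in DMSO, 17 h 37C; B/G FRET substrate 2 h RT; CellTiter-Glo 30 min RT, luminescence.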

[12] = target: Peroxisome proliferator-activated receptor delta (Homo sapiens) (UniProt Q03181); test: qHTS assay to identify small molecule agonists of the peroxisome proliferator-activated receptor delta (PPARd) signaling pathway (AID 743212; calls by dose curve)
Summary of the method: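 HEK293H UAS-bla reporter cells, human PPARd system; compounds delivered in DMSO after 5 h plating, then at 37 C. Beta-lactamase FRET read, 2 h RT substrate step.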

[13] = qHTS assay to identify small molecule antagonists of the peroxisome proliferator-activated receptor delta (PPARd) signaling pathway - cell viability counter screen (AID 743213); further: nearly all actives have a fitted effect of over 50% in size
Summary of the method: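 Luminescence from CellTiter-Glo, added after the bla read and incubated 30 min at room temperature, gives viability of HEK293H PPARd-bla cells exposed to compounds for 17 h at 37 C with 300 nM L165041.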

[14] = target: Peroxisome proliferator-activated receptor delta (Homo sapiens) (UniProt Q03181); test: qHTS assay to identify small molecule antagonists of the peroxisome proliferator-activated receptor delta (PPARd) signaling pathway (AID 743215; active means well fitted inhibition curve with a large enough effect in the signal ratio in the repeat runs, not every such curve was filed as active; the % refers to the signal ratio;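 further: cells stimulated with agonist L165041 at 300 nM final during compound exposure; series mostly up to about 62 µM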)
Summary of the method: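 With L165041 present at 300 nM final, compounds were incubated 17 h at 37 C on PPARd UAS-bla HEK293H cells. A FRET-based beta-lactamase substrate was then applied for 2 h at room temperature and fluorescence intensity recorded.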

[15] = qHTS assay to identify small molecule agonists of the farnesoid-X-receptor (FXR) signaling pathway - cell viability counter screen (AID 743218); further: nearly all actives have a fitted effect of over 45% in size
Summary of the method: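 After 16 h at 37 C with test compounds, FXR-bla HEK 293T cells were given LiveBLAzer B/G substrate for 2 h at RT and then CellTiter-Glo; luminescence was taken after 30 min.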

[16] = qHTS assay to identify small molecule antagonists of the farnesoid-X-receptor (FXR) signaling pathway - cell viability counter screen (AID 743221; active means well fitted cell-killing curve with a large enough effect in the repeat runs, not every such curve was filed as active; further: nearly all actives have a fitted effect of over 50% in size)
Summary of the method: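 Luminescence from CellTiter-Glo measures cytotoxicity in GeneBLAzer FXR-UAS-bla HEK 293T cells. Cells were exposed to compounds with 50 uM chenodeoxycholic acid (final) for 16 h at 37 C, in wells also used for the reporter readout.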

[17] = target: Vitamin D3 receptor (Homo sapiens) (UniProt P11473); test: qHTS assay to identify small molecule agonists of the vitamin D receptor (VDR) signaling pathway (AID 743222; calls by dose curve)
Summary of the method: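 VDR-bla cells were seeded, left 4 h, treated with compounds in DMSO for 16 h, incubated 2 h at RT with B/G FRET substrate, and read for fluorescence.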

[18] = target: Vitamin D3 receptor (Homo sapiens) (UniProt P11473); test: qHTS assay to identify small molecule antagonists of the vitamin D receptor (VDR) signaling pathway (AID 743223; active means well fitted inhibition curve with a large enough effect in the signal ratio in the repeat runs, not every such curve was filed as active; the % refers to the signal ratio)
Summary of the method: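 Antagonist mode uses 1alpha,25-dihydroxyvitamin D3 at 3 nM final as stimulus. VDR-bla cells receive compounds in DMSO, incubate 16 h at 37C, then a beta-lactamase FRET substrate for 2 h at room temperature before fluorescence measurement.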

[19] = target: Bile acid receptor (Homo sapiens) (UniProt Q96RI1); test: qHTS assay to identify small molecule antagonists of the farnesoid-X-receptor (FXR) signaling pathway (AID 743217; active means well fitted inhibition curve with a large enough effect in the signal ratio in the repeat runs, not every such curve was filed as active; the % refers to the signal ratio)
Summary of the method: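 In this cell-based antagonist screen, inhibition of CDCA-driven (50 uM final) UAS-beta-lactamase expression in HEK 293T cells was measured by FRET fluorescence following 16 h compound exposure at 37 °C.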

[20] = target: Bile acid receptor (Homo sapiens) (UniProt Q96RI1); test: qHTS assay to identify small molecule agonists of the farnesoid-X-receptor (FXR) signaling pathway (AID 743220; active means well fitted activation curve with a large enough effect in the signal ratio in the repeat runs, not every such curve was filed as active; the % refers to the signal ratio)
Summary of the method: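 Beta-lactamase reporter under UAS control in GeneBLAzer FXR HEK 293T cells (5000/well) measured with LiveBLAzer FRET substrate after 2 h at room temperature. Compound exposure lasted 16 h at 37C.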

Sequence of Peroxisome proliferator-activated receptor gamma (Homo sapiens) (P37231 whole entry, looked up): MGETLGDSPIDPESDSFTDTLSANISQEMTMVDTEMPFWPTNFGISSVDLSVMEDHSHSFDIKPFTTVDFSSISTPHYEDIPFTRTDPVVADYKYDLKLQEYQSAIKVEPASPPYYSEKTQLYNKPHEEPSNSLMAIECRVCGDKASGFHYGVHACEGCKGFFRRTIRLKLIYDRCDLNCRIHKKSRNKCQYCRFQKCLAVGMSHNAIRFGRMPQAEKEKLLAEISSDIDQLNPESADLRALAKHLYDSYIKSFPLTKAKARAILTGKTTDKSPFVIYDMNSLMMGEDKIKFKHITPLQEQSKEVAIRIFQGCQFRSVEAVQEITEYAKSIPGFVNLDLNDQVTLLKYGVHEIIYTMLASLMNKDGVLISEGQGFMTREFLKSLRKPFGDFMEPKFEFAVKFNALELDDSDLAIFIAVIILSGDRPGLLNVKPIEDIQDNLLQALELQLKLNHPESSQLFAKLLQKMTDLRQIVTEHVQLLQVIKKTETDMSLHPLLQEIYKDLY
Sequence of Peroxisome proliferator-activated receptor delta (Homo sapiens) (Q03181 whole entry, looked up): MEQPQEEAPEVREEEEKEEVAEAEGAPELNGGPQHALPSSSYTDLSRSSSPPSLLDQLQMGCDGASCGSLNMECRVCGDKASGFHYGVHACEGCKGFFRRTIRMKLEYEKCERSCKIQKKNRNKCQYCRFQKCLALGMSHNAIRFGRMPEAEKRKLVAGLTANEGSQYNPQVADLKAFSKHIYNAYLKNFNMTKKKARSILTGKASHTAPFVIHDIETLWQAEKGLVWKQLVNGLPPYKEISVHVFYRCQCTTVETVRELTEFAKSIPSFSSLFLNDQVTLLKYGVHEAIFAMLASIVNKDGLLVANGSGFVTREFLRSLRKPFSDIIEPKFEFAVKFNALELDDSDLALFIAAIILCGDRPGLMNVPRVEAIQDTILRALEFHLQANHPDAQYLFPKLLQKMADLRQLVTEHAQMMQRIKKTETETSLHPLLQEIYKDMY
Sequence of Aryl hydrocarbon receptor (Homo sapiens) (P35869 whole entry, looked up): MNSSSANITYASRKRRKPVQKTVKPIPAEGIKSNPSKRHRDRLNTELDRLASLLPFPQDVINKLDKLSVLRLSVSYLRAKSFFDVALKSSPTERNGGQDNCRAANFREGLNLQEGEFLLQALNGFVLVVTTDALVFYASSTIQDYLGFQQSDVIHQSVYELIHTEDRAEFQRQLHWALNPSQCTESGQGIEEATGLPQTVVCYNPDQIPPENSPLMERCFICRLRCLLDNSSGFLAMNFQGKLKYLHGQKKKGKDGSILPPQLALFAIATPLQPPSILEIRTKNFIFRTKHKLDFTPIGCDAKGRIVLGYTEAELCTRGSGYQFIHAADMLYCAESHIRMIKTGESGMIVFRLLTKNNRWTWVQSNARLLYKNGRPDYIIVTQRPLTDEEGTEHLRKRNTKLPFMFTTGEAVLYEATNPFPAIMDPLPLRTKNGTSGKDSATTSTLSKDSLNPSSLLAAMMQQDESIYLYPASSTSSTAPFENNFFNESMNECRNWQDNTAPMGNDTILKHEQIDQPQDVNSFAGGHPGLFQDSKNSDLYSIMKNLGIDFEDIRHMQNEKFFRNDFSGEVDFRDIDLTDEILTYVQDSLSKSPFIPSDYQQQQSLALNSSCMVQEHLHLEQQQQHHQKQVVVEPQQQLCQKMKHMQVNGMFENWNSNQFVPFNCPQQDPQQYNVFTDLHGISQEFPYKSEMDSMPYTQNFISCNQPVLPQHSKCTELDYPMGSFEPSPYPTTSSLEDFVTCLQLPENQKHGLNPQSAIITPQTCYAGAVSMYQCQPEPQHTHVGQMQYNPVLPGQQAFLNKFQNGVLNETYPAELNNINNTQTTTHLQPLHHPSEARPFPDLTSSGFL
Sequence of Vitamin D3 receptor (Homo sapiens) (P11473 whole entry, looked up): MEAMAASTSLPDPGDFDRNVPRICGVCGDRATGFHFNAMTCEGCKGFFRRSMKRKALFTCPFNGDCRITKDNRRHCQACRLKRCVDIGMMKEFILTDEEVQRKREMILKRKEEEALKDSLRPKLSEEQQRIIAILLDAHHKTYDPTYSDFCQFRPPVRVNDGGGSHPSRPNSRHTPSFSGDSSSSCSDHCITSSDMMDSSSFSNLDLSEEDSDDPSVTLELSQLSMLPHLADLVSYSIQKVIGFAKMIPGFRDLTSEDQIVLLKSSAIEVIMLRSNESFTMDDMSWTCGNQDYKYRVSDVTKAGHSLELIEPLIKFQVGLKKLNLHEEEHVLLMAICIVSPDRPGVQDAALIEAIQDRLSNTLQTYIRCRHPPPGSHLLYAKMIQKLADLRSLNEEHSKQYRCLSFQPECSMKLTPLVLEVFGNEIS
Sequence of Bile acid receptor (Homo sapiens) (Q96RI1 whole entry, looked up): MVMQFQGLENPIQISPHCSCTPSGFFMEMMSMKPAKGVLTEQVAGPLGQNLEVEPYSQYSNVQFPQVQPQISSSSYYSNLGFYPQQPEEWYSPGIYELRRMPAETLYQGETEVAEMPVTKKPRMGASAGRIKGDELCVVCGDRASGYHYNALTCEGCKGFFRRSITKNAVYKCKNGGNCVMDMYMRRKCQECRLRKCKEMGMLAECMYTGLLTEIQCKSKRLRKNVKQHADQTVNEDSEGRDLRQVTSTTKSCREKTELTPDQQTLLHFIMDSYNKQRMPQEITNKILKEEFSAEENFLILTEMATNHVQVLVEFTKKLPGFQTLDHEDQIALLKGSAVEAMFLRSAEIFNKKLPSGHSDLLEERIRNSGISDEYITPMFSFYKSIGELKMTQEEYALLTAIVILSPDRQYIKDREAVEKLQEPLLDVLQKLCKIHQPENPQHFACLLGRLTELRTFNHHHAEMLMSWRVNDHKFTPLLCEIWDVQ

Row | Structure (SMILES) | Potency [1] | Potency [2] | Potency [3] | outcome [4] | Potency [5] | Potency [6] | Potency [7] | Potency [8] | Potency [9] | outcome [10] | Potency [11] | outcome [12] | Potency [13] | outcome [14] | Potency [15] | Potency [16] | Potency [17] | Potency [18] | outcome [19] | outcome [20]
1 | O=S(=O)(Oc1ccc(Cl)cc1Cl)c1ccccc1 | inactive | inactive | inactive | inactive | inactive | inactive | inactive | inactive | inactive | inactive | inactive | inactive | inactive | inactive | inactive | inactive | inactive | inactive |  | 
2 | Cc1cc(=O)[nH]c(C(C)C)n1 | inactive | inactive | inactive | inactive | inactive | inactive |  | inactive | inactive | inactive |  | inactive | inactive | inactive | inactive | inactive | inactive | inactive | inactive | inactive
3 | CCCCC(CC)COC(C)=O (configuration not stated) | inactive | inactive | inactive | inactive | inactive | inactive |  | inactive | inactive | inactive |  | inactive | inactive | inactive | inactive | inactive | inactive | inactive |  | 
4 | C=C(C)C(=O)OCCCCCCCCCCCC | inactive | inactive | inactive | inactive | inactive | inactive | inactive | inactive | inactive | inactive |  | inactive | inactive | inactive | inactive | inactive | inactive | inactive |  | 
5 | OC[C@@H](O)[C@@H](O)[C@H](O)[C@@H](O)CO | inactive | inactive | inactive | inactive | inactive | inactive | inactive | inactive | inactive | inactive | inactive |  | inactive |  | inactive | inactive | inactive |  |  | 
6 | CCC(=O)O | inactive | inactive | inactive | inactive | inactive | inactive |  | inactive | inactive | inactive | inactive | inactive | inactive | inactive | inactive | inactive | inactive | inactive |  | 
7 | O=C1O[C@H](CO)[C@@H](O)[C@H](O)[C@H]1O | inactive | inactive | inactive | inactive | inactive | inactive |  | inactive | inactive | inactive |  | inactive | inactive | inactive | inactive | inactive | inactive | inactive | inactive | inactive
8 | CC1=C(CC(=O)O)c2cc(F)ccc2/C1=C\c1ccc(S(C)=O)cc1 (configuration not stated) | inactive | 13.3 µM (active) and 24.3 µM (active) | inactive | inactive |  | inactive |  | inactive | inactive | inactive | inactive |  | inactive | inactive | inactive | inactive |  |  |  | 
9 | C=C(C#N)C(=O)OCC | inactive | inactive | inactive | inactive |  |  | inactive | inactive | inactive | inactive | inactive | inactive | inactive |  | inactive | inactive |  |  |  | 
10 | CCCCCCCCCCCCOCC1CO1 (configuration not stated) | inactive | inactive | inactive | inactive | inactive |  | inactive | inactive | inactive | inactive | inactive | inactive | inactive | inactive | inactive | inactive | inactive |  | inactive | inactive
11 | O=C(O)c1cc(-c2ccccc2)nc2ccccc12 | inactive | 58.4 µM (active) | inactive |  | inactive | inactive | inactive | inactive | inactive | inactive |  | inactive |  | inactive | inactive | inactive | inactive | inactive | inactive | inactive
12 | O=[N+]([O-])c1cccc(Cl)c1 | inactive | inactive | inactive | inactive | inactive |  | inactive | inactive | inactive | inactive | inactive | inactive | inactive | inactive | inactive | inactive | inactive | inactive |  | 
13 | CCOC(=O)C1OC1c1ccccc1 (configuration not stated) | inactive | inactive | inactive | inactive | inactive |  |  | inactive | inactive | inactive |  | inactive | inactive | inactive | inactive | inactive | inactive | inactive |  | 
14 | CCC(C)C=O (configuration not stated) | inactive | inactive | inactive | inactive | inactive |  | inactive | inactive | inactive | inactive | inactive | inactive | inactive | inactive | inactive | inactive | inactive |  | inactive | inactive
15 | O=C(c1cc(O)c(O)c(O)c1)c1ccc(O)c(O)c1O | 34.3 µM (active) | 15.4 µM (active) | 30.5 µM (active) |  | inactive |  |  | inactive | inactive | inactive | inactive | inactive | inactive | inactive | inactive | inactive | inactive | inactive | inactive | inactive
